This is a sample that favours compounds with a hit; in the whole collection about 19% have one here.
DT40 TDP1 CPT = qHTS for Inhibitors of human tyrosyl-DNA phosphodiesterase 1 (TDP1): qHTS in cells in presence of CPT | AID 686979, 2013 | hit rate 12% among 420,000 | Potency, µM (titrated, usually from 46.2 µM), for the others: at the highest dose activity change, negative = growth inhibition, actives largely listed as inhibitors | chicken DT40 Tdp1-/-;hTDP1 cells + 20 nM CPT, ATP luminescence, 48 h; note: potency is the fitted concentration of half-maximal effect; nearly all actives have a fitted effect of over 55% in size
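Cell growth measured by CellTiter-Glo luminescence after a minimum 48 h, 37 C compound exposure with 20 nM CPT in Tdp1-knockout DT40 cells stably expressing hTDP1, seeded 400/well; qHTS titration format.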
DT40 TDP1 no CPT = qHTS for Inhibitors of human tyrosyl-DNA phosphodiesterase 1 (TDP1): qHTS in cells in absence of CPT | DT40 Tdp1-/- hTDP1 cells, no CPT, ATP luminescence, 48 h | Potency, µM (highest dose often 46.2 µM), for the others: at the highest dose activity change, negative = growth inhibition, hits mostly inhibitors | hit rate 15% among 420,000; note: potency is the fitted concentration of half-maximal effect; nearly all actives have a fitted effect of over 55% in size
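Seeded 400 DT40-hTDP1 cells/well (vehicle DMSO, no 20 nM CPT); pinned compounds; ≥48 hr at 37 °C; CellTiter-Glo luminescence as viability measure.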
HT1080 IDH1KD tx = qHTS for induction of synthetic lethality in tumor cells producing 2HG: qHTS for the HT-1080-IDH1KD cell line. hit rate 2% among 360,000. AID 686971, 2013. Potency, µM (top dose mostly 46.1 µM), for inactives: top-dose activity, negative = toxicity, most hits filed as cytotoxic. HT-1080 IDH1 knockdown viability, ATP luminescence, 48 h;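 note: potency is the fitted concentration of half-maximal effect; 0% = DMSO wells and -100% = cell-free medium wells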
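In this qHTS, HT-1080 cells depleted of IDH1 are exposed for 48 h at 37 °C to compound titrations. Toxicity is scored from CellTiter-Glo luminescence, with DMSO as full viability and medium alone as none.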
HT1080-NT tox = qHTS for induction of synthetic lethality in tumor cells producing 2HG: qHTS for the HT-1080-NT fibrosarcoma cell line; HT-1080-NT fibrosarcoma viability, CellTiter-Glo ATP luminescence, 48 h; Potency, µM (series often up to 46.1 µM), for inactives: at the top dose activity, negative = less viability, hits mostly cytotoxic; hit rate 1.6% among 360,000; AID 686970, 2013;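 note: NT is the 2HG producing partner of a matched IDH1 knockdown line; potency is the fitted concentration of half-maximal effect; 0% = DMSO-treated cells and -100% = media-only wells without cells; nearly all actives have a fitted effect of over 55% in size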
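Compounds were tested in concentration-response format on HT-1080-NT cells for 48 hours at 37 degrees C. Cell viability came from CellTiter-Glo luminescence; curves were classified by r2, response magnitude and activity.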
uPA generation = qHTS for Inhibitors of Cell Surface uPA Generation; cell surface uPA generation assay, qHTS; AID 540303, 2011; Potency, µM (highest dose often 38.3 µM), for inactives: at the top dose activity change, negative = inhibition, actives largely listed as inhibitors; hit rate 0.31% among 330,000; active = well fitted inhibition curve with a large enough effect; inconclusive = small, poorly fitted or top-dose-only effect; inactive = no such curve, though single readings can be large or run the other way; tested in mouse RAW 264.7 cells; note: potency is the fitted concentration of half-maximal effect; nearly all actives have a fitted effect of over 55% in size
IL1B secr inh = qHTS for Inhibitors of Inflammasome Signaling: IL-1-beta AlphaLISA Primary Screen | AID 743279, 2014 | hit rate 4.7% among 360,000 | THP-1 LPS/ATP IL-1B secretion, AlphaLISA, 16 h; stronger effect = lower value | activity change, % at 57.5 µM; in the data active = activity change below about -50%; inconclusive = mostly about -30% to -49%
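THP-1 cells pretreated 1 hr with compounds (up to 57.5 uM final), then stimulated with LPS (250 ng/mL final) plus ATP (1.25 mM final); secreted IL-1B measured by AlphaLISA after 16 hr, decreased signal indicating inhibition.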
The depositor's hits bear a star; ? = inconclusive; nt = not tested or not shown; [ ] = remark or other dose. Unless noted, calls come from the whole dose curve; as a rule, active = well fitted curve in the direction sought with a large enough effect; inconclusive = small, poorly fitted or top-dose-only effect, or another doubt; inactive = no such curve, though single readings can be large; an effect the other way counts as inactive or inconclusive. Unless noted, % is set by controls: 0 for no effect and ±100 for the full control effect.

SMILES	DT40 TDP1 CPT	DT40 TDP1 no CPT	HT1080 IDH1KD tx	HT1080-NT tox	uPA generation	IL1B secr inh
CC1(C(=O)Nc2ccc(Cl)c(Cl)c2)CCN1Cc1ccccc1OC(F)F (configuration not stated)	16.4µM*	11.6µM*	1.6%	-2.2%	nt	?
CC(=O)N1CCC[C@@]2(CCN(Cc3cc(C(F)(F)F)cc(C(F)(F)F)c3)C2)C1	-14.1%	-27.8%	nt	nt	nt	nt
CSc1nc(SCC(=O)NCc2ccco2)c2c3c(sc2n1)CN(C)CC3	-2.2%	0.6%	17.4%	0.6%	0.6%	-11.1
O=C(O)c1cccc(CN2C(=O)S/C(=C/c3ccccc3[N+](=O)[O-])C2=O)c1	-18.1%	?	?	-28.2%	-3.2%	-82.0*
O=C(Cc1ccsc1)Nc1ccccc1F	12.0%	-19.7%	10.0%	19.3%	4.5%	-5.0
O=C(O)Cc1ccc(NC(=O)Nc2ccc3c(c2)OCO3)cc1	-22.7%	2.0%	-3.3%	-0.3%	-19.7%	-14.1
COc1ccc([C@H]2N[C@]3(CCCN(Cc4ccc(Cl)cc4)C3=O)[C@H]3C(=O)N(Cc4ccccc4)C(=O)[C@@H]23)cc1	18.4µM*	23.1µM*	-21.3%	-14.0%	nt	-21.7
CC(Nc1nc(N2CCN(S(C)(=O)=O)CC2)nc2ccccc12)c1ccccc1 (configuration not stated)	?	?	-4.5%	-22.8%	-3.1%	-6.7
COc1cccc(NS(=O)(=O)c2ccc(C)c(C(=O)N3CCCCC3)c2)c1	?	-13.4%	1.0%	-0.8%	-3.7%	25.7
COc1cc(OC)cc(C(=O)NCCC(c2ccccc2)c2ccccc2)c1	?	?	0.0%	-1.0%	2.4%	-12.3
COc1ccc(F)cc1-c1cc(C(=O)NCc2ccc(C(F)(F)F)cc2)[nH]n1	23.1µM*	16.4µM*	?	?	nt	-10.2
O=[N+]([O-])c1ccc(/C=N/Nc2nc(N3CCCCC3)nc(N3CCCCC3)n2)cc1	?	16.4µM*	10.2%	7.8%	-1.1%	-13.6
COC(=O)c1cc(C(=O)Nc2ccc(S(N)(=O)=O)cc2)cc([N+](=O)[O-])c1	2.5%	-10.0%	1.9%	2.4%	2.4%	-2.1
O=C(CSc1nccn1Cc1ccc(F)cc1)NC1CCCCC1	-2.6%	?	6.1%	-0.5%	nt	5.7
COc1cc(CNCc2cccs2)ccc1OCc1cccs1	-16.5%	?	?	8.8%	0.5%	-83.9*
O=C(c1cccc(C(F)(F)F)c1)C1CCCN(Cc2cccc(OCCO)c2)C1 (configuration not stated)	?	10µM*	-26.8%	-8.9%	2.0%	-62.4*
O=C(c1ccccn1)N1N=C2/C(=C/c3ccc(F)cc3)CCCC2C1c1ccc(F)cc1 (configuration not stated)	?	?	-26.0%	-19.9%	-1.6%	-54.7*
COc1ccc(-c2nc(CS(=O)(=O)CC(=O)Nc3ccc(Cl)cc3)c(C)o2)cc1	10.3µM*	20.6µM*	?	?	-10.9%	-4.0
CCC(Sc1nnc2c3ccccc3n(CC)c2n1)C(=O)Nc1ccc(NC(C)=O)cc1 (configuration not stated)	?	20.6µM*	nt	nt	nt	nt
C[C@H](CCC(=O)NCC(=O)O)[C@H]1CC[C@H]2[C@@H]3[C@H](O)C[C@@H]4C[C@H](O)CC[C@]4(C)[C@H]3C[C@H](O)[C@]12C	4.9%	?	15.5%	21.3%	-3.0%	-15.6
CCCOc1ccc(NC(=O)CC2C(=O)N(CC)C(=S)N2Cc2cccs2)cc1 (configuration not stated)	?	?	20µM*	?	nt	-4.0
COc1cccc(CC2(CO)CCCN(Cc3cnn(-c4ccccc4)c3)C2)c1 (configuration not stated)	?	25.9µM*	-4.7%	0.3%	-6.7%	?
O=S1(=O)CCC(NC(=S)NC2CCS(=O)(=O)C2)C1 (configuration not stated)	34.5%	-7.0%	19.7%	12.3%	-2.6%	-2.2
CN(C(=O)C1CCC(=O)N(CCCN2CCCC2=O)C1)C(C1CC1)C1CC1 (configuration not stated)	5.4%	3.6%	18.5%	15.4%	2.9%	9.2
COc1cc2c(NC3CCN(C)CC3)nc(N3CCCN(C)CC3)nc2cc1OCCOCCN1CCCC1	-20.2%	0.9%	nt	nt	nt	nt
SMILES	DT40 TDP1 CPT	DT40 TDP1 no CPT	HT1080 IDH1KD tx	HT1080-NT tox	uPA generation	IL1B secr inh
Cc1ccc(-n2nc3c(=O)n(CC(=O)NC(C)C)nc(C)c3c2C)cc1	-18.3%	-17.8%	nt	nt	nt	nt
COC(=O)Cc1ccc(NC(=S)NCCSc2ccc(Cl)cc2)cc1	?	20.6µM*	-11.6%	3.0%	-0.7%	-57.0*
O=C(Nc1sc2c(c1C(=O)NCc1ccccc1)CCCC2)c1cc(=O)c2cc(Cl)ccc2o1	10.9%	-1.1%	nt	nt	nt	nt
O=C(Cc1ccccc1)N/N=C/c1cc(Br)cc(Br)c1O	?	?	?	-18.9%	-9.4%	135.0
CCc1cccc(C)c1NC(=S)NCc1cccn1C	20.6µM*	?	8.9%	9.7%	6.9%	-3.5
COC(=O)[C@H](CC(C)C)N1Cc2cc(OC)cc(OC)c2-c2ccccc2S1(=O)=O	?	16.4µM*	-3.0%	-6.8%	-19.5%	-6.8
Cc1sc2nc(C3CC3)nc(N3CCN(C(=O)c4ccccc4F)CC3)c2c1C	?	?	?	-17.0%	-1.4%	-26.4
Cc1ccc(C)c(/C=N/n2cc(-c3ccccc3)[nH]c2=S)c1	?	?	9.4%	-1.3%	-2.2%	-4.6
COc1ccc(C(CNC(=O)c2oc3cc(C)c(C)cc3c2C)N2CCCCC2)cc1 (configuration not stated)	13µM*	9.2µM*	6.6%	16.0%	-2.2%	11.6
COc1ccc(CNC(=O)N2CCN(c3ccc(F)cc3)CC2)cc1Cl	?	9.2µM*	-2.4%	6.1%	-1.2%	-26.1
COc1ccc(CC(=O)Nc2nnc3n2CCS3)cc1	-16.0%	-11.4%	nt	nt	nt	nt
Fc1ccccc1Cc1noc(CN(Cc2ccccn2)CC2CCCO2)n1 (configuration not stated)	-0.7%	?	10.0%	-3.3%	1.6%	13.6

From PubChem BioAssay
